A number with no mark means an inactive call. Calls of active or inactive are those of the source. Rule as the data show it: active = fold change mostly below about -2 (no sharp cut-off); inactive = mostly above about -1.8.
Experiment: modulation of TERT promoter-driven luciferase – cell-based, luciferase reporter, human, primary screen (AID 1259240)
Details: A2780 TERT promoter luciferase reporter, 16 h; at 20 µM, fold versus average of vehicle-only wells

Compound | fold change | outcome
CC1CCN(S(=O)(=O)c2ccc3c(c2)N(CC(=O)N2CCOCC2)C(=O)CO3)CC1 | 1.44 | 
C=CCN1C(=O)C2(/C(=C(/O)c3ccccc3)C(=O)C(=O)N2CCCN2CCOCC2)c2ccccc21 (stereo not given) | 1.29 | 
CCOC(=O)CSc1nnc(-c2c[nH]c3ccccc23)n1CCOC |  | inactive
O=C(NCCCN1CCCC1)c1ccc2nc(N3CCOCC3)sc2c1 | -1.09 | 
COc1ccc2cc3c(N)nn(C(=O)c4cncc(Br)c4)c3nc2c1 | -1.5 | 
CCOC(=O)c1[nH]c2ccc(F)cc2c1N | -1.48 | 
COc1ccc(-c2c(C)oc3c(CN4CCN(C)CC4)c(O)ccc3c2=O)cc1 | 1.02 | 
Cc1nc(SCC(=O)c2ccccc2)c2c(=O)n(C)c(=O)n(C)c2n1 | 1.14 | 
CC(C)n1cnc2cc(NCc3ccccn3)ccc21 | -1.44 | 
Cc1cc(NC(=O)CSc2nnc(Cc3cc(=O)[nH]c(=O)[nH]3)n2-c2ccccc2)no1 | -1.88 | 
Cc1ccc(-n2c(C)c3c(C)nn4cc(C)cc4c3c2C)cc1 | -2.26 (active) | 
COc1ccc2cc3c(N)nn(C(=O)Cn4nc([N+](=O)[O-])c(Br)c4C)c3nc2c1 | -1.45 | 
CCN(CC)CCNC(=O)CN1C(=O)COc2ccc(S(=O)(=O)N3CCOCC3)cc21 | -1.1 | 
CC1CCCC(NC(=O)CC(C)(C)CC2=NS(=O)(=O)c3ccccc3N2)C1C (stereo not given) | 1.01 | 
Cc1c(NC(=O)c2cc(C3CC3)on2)c(=O)n(-c2ccccc2)n1C | -1.33 | 
COC(=O)c1[nH]c(=O)c2ccccc2c1O | -1.15 | 
COc1cc(Nc2nnc(Cc3ccncc3)c3ccccc23)cc(OC)c1OC | -1.31 | 
COc1ccc2nc(C)c(C(=O)OCCN(C)C)cc2c1 | 1.5 | 
Fc1ccc(-c2nnc3ccc(NCCN4CCOCC4)nn23)cc1 | -1.13 | 
C1=C(CCNc2nnc(Cc3cccnc3)c3ccccc23)CCCC1 | -1.15 | 

Compound | fold change | outcome
CN1C(=O)/C(=C/c2cn(CC(=O)N3CCCc4ccccc43)c3ccccc23)c2ccccc21 | 1.47 | 
CCOC(=O)N1CCN(c2nc3ccccc3n3cnnc23)CC1 | 1.59 | 
c1ccc(Nc2c(-c3ccc(N4CCOCC4)cc3)nc3cnccn23)cc1 | 1.08 | 
Cc1nc2c3ccccc3n3c(CCCC(=O)NCc4ccccn4)nnc3n2n1 | -1.25 | 
Cc1cc(C)cc(NC2=C(N3CCOCC3)C(=O)c3ccccc3C2=O)c1 | -1.02 | 
C=CCn1c(Oc2ccccc2Cl)nc2c1c(=O)n(C)c(=O)n2C | -2.84 (active) | 
Cc1ccccc1Cn1nc(C)c(NC(=O)c2cc(C3CC3)on2)c1C | -1.04 | 
COCCCN1CN=C(Nc2nc(C)c3ccc(C)cc3n2)NC1 | -1.94 | 
Cc1cc(NC(=O)CSCc2nc(-c3cccc(Cl)c3)oc2C)no1 | 1.06 | 
O=C(NC1(C(F)(F)F)NC(=O)N(Cc2ccco2)C1=O)c1ccncc1 (stereo not given) | -2.35 (active) | 
COc1ccc(N2CN=c3s/c(=C4\C(=O)N(C)c5ccccc54)c(=O)n3C2)cc1 | -1.56 | 
CC1CCCN(C(=O)c2ccc3c(=O)n4c(nc3c2)CCCCC4)C1 (stereo not given) | 1.14 | 
COc1ccc(C2C3C(=O)N(C(C)C)C(=O)C3ON2c2ccc(Cl)cc2)cc1 (stereo not given) | -1.62 | 
O=C1c2ccccc2C(=O)N1CCC1=NCCc2ccccc21 | -1.59 | 
CCSC1=NSC2=NC(=O)/C(=C\c3coc4ccccc4c3=O)C(=N)N12 | 1.16 | 
FC(F)(F)c1cccc(N2CCN(c3ccc4nncn4n3)CC2)c1 | -1.15 | 
Cc1ccc(Nc2nc3ccccc3n3cnnc23)cc1 | 1.11 | 
CC(C)C(NC(=O)CN1C(=O)c2ccccc2S1(=O)=O)C(C)C | -2.34 (active) | 
O=C(Cn1ncc2c3ccccc3n(Cc3ccccc3)c2c1=O)N1CCOCC1 | -1.17 | 
CCOC(=O)Cn1c(=O)oc2cc(S(=O)(=O)NCc3ccccn3)ccc21 | 1.36 | 

Source: PubChem BioAssay AID1259240 (Keith Lab, Institute of Cancer Science, University of …, 2017)
